Most compounds without a hit are left out; they make up all but 3.7% or so of the library.
Anthrax LF inh2: Bacillus anthracis LF protease inhibitors, primary screen, biochemical, multiplex microsphere, MLPCN library | Lethal factor (Bacillus anthracis), P15917 | multiplex microsphere protease cleavage assay | inhibition, % at 10 µM | actives 0.12% (n = 360,000) | AID 588501, 2011; further: plate controls were buffer without enzyme for full effect and enzyme alone for no effect
Target sequence (P15917 whole entry, looked up): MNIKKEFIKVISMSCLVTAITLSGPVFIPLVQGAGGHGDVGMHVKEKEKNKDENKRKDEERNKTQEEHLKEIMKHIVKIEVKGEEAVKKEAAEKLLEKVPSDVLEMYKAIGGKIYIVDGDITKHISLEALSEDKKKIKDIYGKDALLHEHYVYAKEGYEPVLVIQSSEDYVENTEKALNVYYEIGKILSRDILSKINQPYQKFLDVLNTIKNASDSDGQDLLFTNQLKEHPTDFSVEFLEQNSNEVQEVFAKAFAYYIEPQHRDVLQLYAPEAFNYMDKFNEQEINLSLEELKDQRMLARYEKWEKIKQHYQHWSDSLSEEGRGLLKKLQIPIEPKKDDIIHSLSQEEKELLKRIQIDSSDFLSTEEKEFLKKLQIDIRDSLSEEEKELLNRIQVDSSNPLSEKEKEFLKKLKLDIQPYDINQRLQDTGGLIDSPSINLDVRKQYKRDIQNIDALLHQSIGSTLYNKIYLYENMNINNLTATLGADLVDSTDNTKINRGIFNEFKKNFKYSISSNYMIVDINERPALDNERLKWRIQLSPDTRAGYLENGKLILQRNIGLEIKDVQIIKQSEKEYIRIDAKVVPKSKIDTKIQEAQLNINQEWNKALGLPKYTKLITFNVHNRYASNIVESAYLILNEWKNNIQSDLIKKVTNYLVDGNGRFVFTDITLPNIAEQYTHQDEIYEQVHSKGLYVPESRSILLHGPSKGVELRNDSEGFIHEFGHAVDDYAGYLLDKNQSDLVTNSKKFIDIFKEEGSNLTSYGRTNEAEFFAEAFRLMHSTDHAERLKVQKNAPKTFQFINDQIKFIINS
BoNT-F LC inh: BoNT/F light chain protease inhibitors, primary screen, biochemical, flow cytometry, MLPCN library; Botulinum neurotoxin type F light chain protease (Clostridium botulinum); Multiplex microsphere protease cleavage assay; inhibition, % at 10 µM; actives 0.22% (n = 360,000); AID 588497, 2011; in the data active means inhibition above about 35%, passing the limit was not always enough; inconclusive means no clear call, values can overlap the other calls; further: plate controls were buffer without enzyme for full effect and enzyme alone for no effect
BJeLR lethal: MLPCN primary cell-based screen for lethality selective to Ras in HRASV12 cells; BJeLR (HRASV12) viability, CellTiter-Glo ATP luminescence, 48 h; inhibition, % (concentration not given with the values); actives 0.17% (n = 300,000); AID 1554, 2009; in the data active means inhibition above about 50%; inconclusive means no clear call, values can overlap the other calls
BH1578 lux ind: inducers of Vibrio cholerae quorum light production without autoinducers, primary screen, BH1578 luxS cqsA deficient, single point. V. cholerae BH1578 lux reporter, luminescence, 6 h. activation, % at 18.7 µM. actives 0.16% (n = 350,000). AID 588436, 2011; in the data active means activation mostly above about 9.7%, no sharp cut-off; inconclusive means no clear call, values can overlap the other calls; inactive means mostly below about 3.7%
Bead autofluor: compound fluorescence in toxin protease inhibitor counterscreen. actives 3.1% (n = 360,000). fluorescence intensity (no concentration beside the values). AID 624483. compound autofluorescence counterscreen, microsphere flow cytometry; stronger effect = higher value; in the data active means fluorescence intensity above about 16000; inconclusive means no clear call, values can overlap the other calls
BoNT A protease: BoNT/A light chain protease inhibitors, primary screen, biochemical, flow cytometry, MLPCN library; Botulinum neurotoxin type A light chain protease (Clostridium botulinum A str. ATCC 3502); multiplex microsphere protease substrate cleavage; inhibition, % at 10 µM; actives 0.17% (n = 360,000); AID 588499, 2011; further: plate controls were buffer without enzyme for full effect and enzyme alone for no effect
* hit, by the source's call; i = inactive; ? = inconclusive; . = no result shown; ! = a repeat was not active. Unless noted, no stated cut-off is given here; in the data, active means inhibition above about 30%; inconclusive means no clear call, values can overlap the other calls; inactive means below that.

SMILES	Anthrax LF inh2	BoNT-F LC inh	BJeLR lethal	BH1578 lux ind	Bead autofluor	BoNT A protease
CCOC(=O)C1CCN(C(=S)Nc2cc(OC)c(OC)cc2C(=O)OC)CC1	0.7	1.1	7.7	-0.2	20685*	0.3
CC(=O)Oc1ccc(/C=c2\sc3ncnn3c2=O)cc1	-2.9	2.1	4.9	i	22478*	0.5
Cn1cc(C(=O)N2CCC3(CC2)OCCO3)c2c3ccccc3n(C)c2c1=O	-3.6	-0.8	-7.1	-2.2	23087*	-0.8
O=C(NCc1cccc(C(F)(F)F)c1)c1csc([C@H]2C[C@H](O)[C@@H](CO)O2)n1	-1.3	2.2	.	-0.4	2787	-0.1
Cc1cc(C)c(C#N)c(Sc2nc(C)c([N+](=O)[O-])c(C)c2C#N)n1	-8.2	-17.1	.	.	4777	-0.6
COc1cc(OC)cc(-c2noc(-c3csc([C@@H]4C[C@H](O)[C@@H](CO)O4)n3)n2)c1	-8.1	1.5	.	-0.4	3473	0.4
CCc1nc2c(OCc3cccc(OC)c3)cccn2c1N(C)C(=O)c1ccc(OC)cc1	-4.8	-6.0	.	-0.6	3711	-0.2
COc1ccc(S(=O)(=O)N2CCC(C(=O)NC3(C)CCS(=O)(=O)C3)CC2)cc1OC (stereo not given)	7.3	-12.5	11.8	-0.8	4920	-3.5
C#CCN(C[C@@H]1[C@@H](OC(=O)NCC2CCCCC2)[C@@H](OC(=O)NCC2CCCCC2)Cn2c(=O)n(CCCCCC)c(=O)n21)S(=O)(=O)c1ccc(C)cc1	-2.6	1.3	.	i	3340	-0.1
COC(=O)[C@]12CCCCC=C1N(Cc1ccco1)C(=O)[C@H](CC(=O)NCC13CC4CC(CC(C4)C1)C3)C2	-7.6	-7.1	.	.	4377	-1.7
Cc1ccc(-c2nc(-c3cccnc3)no2)cc1	-2.0	9.0	5.0	i	4766	-0.4
O=C1CCC(C(=O)OCc2c(Cl)cccc2Cl)N1 (stereo not given)	-1.2	1.4	-15.6	-0.2	20438*	0.5
CC1CCCN(C(=O)C(=O)c2cn(CC(=O)N3CCCCCC3)c3ccccc23)C1 (stereo not given)	27.7	13.3	-9.2	2.5	7036	34.6*
Cc1ccnc(NC(=O)CCCOc2cc(=O)n(C)c3ccccc23)c1	-10.1	-3.9	12.0	-0.2	21080*!	?
Fc1ccc(COc2ccc(Br)cc2CNCc2ccncc2)cc1	-0.9	-6.4	7.2	i	8031	-0.3
CC1=C(C(=O)N(C)C)CC(CC(=O)NC2CCCCC2)C(=O)N1CCCN1CCCC1=O (stereo not given)	-3.4	0.4	.	-0.4	2884	-0.3
O=C(NC1=NCCS1)c1cc2ccccc2o1	-6.5	-5.2	16.7	6.2	20997*	-1.2
CCn1c(=O)n(CCc2ccccc2)c(=O)c2c3c(sc21)CCCC3	-2.3	2.1	-1.5	-0.2	22638*	1.6
CCCCNC(=O)C1(C)CCCCN1CC(=O)c1ccc(OC)cc1 (stereo not given)	3.8	0.6	.	i	4758	0.5
COc1ccc2c(c1)c1nc3ccccc3nc1n2CCn1c(=O)oc2ccccc21	-0.2	1.2	-14.7	i	16506*	0.9
CC1CCCCN1C(=O)COC(=O)C1CCN(S(=O)(=O)c2ccc3c(c2)OCCO3)CC1 (stereo not given)	-7.9	-80.3	1.5	i	17025*	-46.1
CCN(CC)C(=O)Cn1cnc2c1c(=O)n(C)c(=O)n2C	.	.	-3.0	-0.1	.	.
COC(=O)Cn1cc(C=C2C(=O)NC(=O)NC2=O)c2ccccc21	11.6	42.0*	-0.8	0.8	3011	0.2
O=C(CN1c2cccc3cccc(c23)S1(=O)=O)N1CCOCC1	3.3	-2.0	7.8	-0.3	16664*	-0.6
CCCCCNC(=O)c1cc(S(=O)(=O)N2CCCCC2)ccc1F	-3.1	4.9	6.1	-0.9	23121*	?
SMILES	Anthrax LF inh2	BoNT-F LC inh	BJeLR lethal	BH1578 lux ind	Bead autofluor	BoNT A protease
O=C(COc1ccc([N+](=O)[O-])cc1)NNC(=O)C1COc2ccccc2O1 (stereo not given)	0.0	-5.0	.	i	3715	-0.2
COc1cccc(C2=CC(c3ccc(N(C)C)cc3)n3nnnc3N2)c1 (stereo not given)	-2.1	4.6	-5.4	4.3	16376*	1.7
CC(=O)Cc1ccccc1OCC(=O)O	-2.7	-3.0	-13.9	i	16749*	-0.9
COc1ccc(NC(=O)c2nc[nH]c2C(=O)N(C)CCO)cc1	-5.1	-5.5	.	0.0	3937	-0.8
COc1ccc2ccccc2c1CN1CCCC(CO)C1 (stereo not given)	-14.0	-3.9	-4.0	-0.2	22577*	?
COc1ccc2ccccc2c1CN1CCN(Cc2ccccc2)CC1	-7.2	-6.3	6.8	i	5884	-0.7
COc1cc(C2Nc3ccc4ncccc4c3C3=C2C(=O)CC(C)(C)C3)cc(OC)c1O (stereo not given)	1.1	1.1	1.2	-0.7	23335*	-0.7
CCOc1ccccc1/C=c1\sc2ncnn2c1=O	-4.1	-0.5	1.7	-1.2	21270*	?
NC1=NC2(CCCCC2)N=C(Nc2ccc(F)cc2F)N1	-0.3	-1.2	-9.1	i	24883*	-3.7
O=c1c2c3c(sc2n(CCN2CCOCC2)c(=O)n1Cc1ccco1)CCCCC3	?	-0.2	-6.0	-0.4	?	-4.1
Cc1nn(C(C)C(=O)NNC(=S)Nc2ccc(F)cc2)c(C)c1[N+](=O)[O-] (stereo not given)	-1.3	-1.4	-13.7	-0.7	24064*	-2.1
CN1CCC(N(C)C(=O)c2cc(-c3ccc(F)cc3)nc3ccccc23)CC1	7.0	-5.4	.	-5.7	3876	0.3
COc1ccc(S(=O)(=O)Cc2ccc(C(=O)NCCCN(C)c3ccccc3)o2)cc1	-3.5	-4.0	2.7	-3.8	22186*	?
COc1ccccc1C(=O)N(CN1CCCC1=O)c1cccc(Cl)c1	-1.8	2.4	3.1	i	22324*	0.7
O=C(O)c1ccc(-n2nc(C(F)(F)F)c3c2-c2ccoc2CC3)cc1	1.2	-5.9	3.5	i	21579*	-5.9
CC(C)CN(C(=O)COC(=O)Cc1n[nH]c(=O)c2ccccc12)C1CCS(=O)(=O)C1 (stereo not given)	0.2	0.9	6.8	i	21604*	?
Cc1ccc2c(c1)CCCN2C(=O)c1cc(C)c(C)s1	-4.3	3.5	.	-0.7	4486	-1.4
Cc1ccc(NC(=O)Nc2nnc([C@H]3C[C@H](O)[C@@H](CO)O3)s2)cc1	1.4	1.7	.	-0.4	3501	0.1
COc1ccc2c(C)cc(SCC(=O)NC3CCCCC3)nc2c1	-8.3	-5.5	.	-4.3	2950	0.0
CC(C)(C)S(=O)N1Cc2cc(C(=O)NCc3ccc(Oc4ccccc4)cc3)nc(-c3cccc(-c4cc5ccccc5o4)c3)c2[C@@H]1CCO (stereo not given in full)	-7.4	-28.2	.	.	6202	-0.6

Source: PubChem (several laboratories)
